# Compound activity (PubChem BioAssay)
# The list is not random: actives were taken first. Their share in the collection is about 1.7%.
# HEK293 tox: qHTS of GLP-1 Receptor Inverse Agonists: Cytotox Screen. HEK293 cAMP-luciferase reporter cells, luminescence, 24 h. Potency, µM (titrated, usually from 38.3 µM), most hits filed as inhibitors. 410,000 tested, 0.13% active;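 further: loss of luciferase light is scored as toxicity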
#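 MLSMR compounds, 24 hr on cells at 37 deg C/5% CO2; luminescence after luciferase reagent (12 min RT). Inhibition counted as the undesired cytotoxic outcome.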
# PTHR1 ag: qHTS for PTHR1 Agonists: Primary Screen. Parathyroid hormone/parathyroid hormone-related peptide receptor (Homo sapiens), Q03431. HEK293 GP2 PTHR1 cells, GloSensor cAMP luminescence, 1 h. Potency, µM (doses to about 115 µM), hits mostly activators. 410,000 tested, 0.075% active. AID 743266, 2014; further: nearly all actives have a fitted effect of over 55% in size
#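 HEK-293-derived GP2 cells expressing PTHR1 and a GloSensor cAMP reporter, 3,000/well, plated overnight, given luciferin plus IBMX (each 0.5 mM as added) for 1 h at 37 °C, then compound for 1 h at 37 °C. Luminescence was read after 15 min at room temperature.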
# GLP-1R agonist: qHTS of GLP-1 Receptor Agonists | 380,000 tested, 0.007% active | HEK293 GLP-1R CRE-luciferase, luminescence, 4-6 h; cells express a hypersensitive GLP-1R form | AID 624172, 2012 | Potency, µM (series often up to 45.6 µM), most hits filed as activators | Glucagon-like peptide 1 receptor (Homo sapiens), P43220
# Target sequence (P43220 whole entry, looked up): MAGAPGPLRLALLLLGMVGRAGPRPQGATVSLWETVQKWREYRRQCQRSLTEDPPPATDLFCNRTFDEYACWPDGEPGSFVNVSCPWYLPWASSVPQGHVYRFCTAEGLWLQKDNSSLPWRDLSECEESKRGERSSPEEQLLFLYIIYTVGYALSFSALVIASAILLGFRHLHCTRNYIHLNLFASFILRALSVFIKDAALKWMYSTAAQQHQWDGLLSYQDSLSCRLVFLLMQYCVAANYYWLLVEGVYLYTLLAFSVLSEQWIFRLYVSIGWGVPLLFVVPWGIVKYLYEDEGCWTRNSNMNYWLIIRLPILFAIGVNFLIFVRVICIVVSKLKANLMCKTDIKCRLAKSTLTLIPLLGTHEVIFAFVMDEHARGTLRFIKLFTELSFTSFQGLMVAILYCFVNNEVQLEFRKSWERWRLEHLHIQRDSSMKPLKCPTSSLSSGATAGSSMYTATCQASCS
# GLP1R inv ag: qHTS of GLP-1 Receptor Inverse Agonists (Inhibition Mode); Glucagon-like peptide 1 receptor (Homo sapiens), P43220; HEK293 GLP-1R CRE-luciferase, luminescence, 24 h; GLP-1R form is constitutively active; Potency, µM (series often up to 38.3 µM), actives largely listed as inhibitors; 410,000 tested, 1.6% active; AID 624417, 2012; further: nearly all actives have a fitted effect of over 55% in size
#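 HEK293 cells stably co-expressing a cAMP-responsive luciferase reporter and constitutively active GLP-1R were seeded, incubated 12 h, then exposed to compounds for 24 h at 37 C. Luminescence was read 12 min after detection reagent; inverse agonists lower signal.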
# A number is an active result; n = inactive; u = inconclusive; x = not tested or not shown. The call rests on the fitted dose curve; in most records, active means well fitted curve in the direction sought with a large enough effect; inconclusive means small, poorly fitted or top-dose-only effect, or another doubt; inactive means no such curve, though single readings can be large; an effect the other way counts as inactive or inconclusive.
SMILES,HEK293 tox,PTHR1 ag,GLP-1R agonist,GLP1R inv ag
O=C(O)c1ccc(N/N=C/c2c[nH]c3ccccc23)cc1,n,n,n,5.62µM
COc1ccc(C=O)cc1CN1CCCN(Cc2ccc(Cl)cc2)S1(=O)=O,n,n,n,7.1µM
O=C(NCCc1c[nH]c2ccccc12)C(=O)c1c[nH]c2ccccc12,n,n,n,4.5µM
Cc1ccc(C)c(N2C(=O)N(Cc3cccc(C(F)(F)F)c3)c3ccccc3S2(=O)=O)c1,n,n,n,u
Cc1ccc(Cc2c(-c3ccc(Cl)cc3)nc3ccc(Cl)cn23)cc1,n,n,n,u
CCC(C)c1ccc(O)c(NC(=S)NC(=O)c2cccs2)c1 (configuration not stated),n,n,n,8.91µM
CCOc1ccccc1/C=N\Nc1cnn(Cc2ccccc2)c(=O)c1Cl,n,n,n,7.9µM
O=C(OC(c1ccccc1)c1nccc2ccccc12)c1cc([N+](=O)[O-])cc([N+](=O)[O-])c1 (configuration not stated),n,n,n,u
O=c1oc(CCCO)cc2ccc(/C=C/c3cccc([N+](=O)[O-])c3)cc12,u,n,n,n
O=C1[C@H]2[C@@H](c3ccc(F)cc3)N3C(=O)N(c4cccc(Br)c4)C(=O)[C@@]3(Cc3ccccc3)[C@H]2C(=O)N1C1CCCCC1,n,n,n,2.8µM
COc1ccc(-c2cc(-n3c(C(F)(F)F)nc4ccccc43)n(CCC#N)n2)cc1,n,n,n,10µM
CC(=O)N1N=C(c2ccc(Br)cc2)CC1c1cccc([N+](=O)[O-])c1 (configuration not stated),n,n,n,11µM
Cc1cccc(CN2CCC(C(=O)Nc3cccc(-c4cccc(F)c4)c3)CC2)n1,u,n,n,10µM
Cc1ccc(-c2nc(C#N)c(N3CCC(C(N)=O)CC3)o2)cc1,n,n,n,n
CN(Cc1ccccc1)C(=O)c1[nH]cnc1C(=O)NCC(=O)OCc1ccccc1,u,n,n,n
O=C(c1ccc(Cl)c(S(=O)(=O)N2CCc3ccccc32)c1)N1CCN(c2ccccc2O)CC1,n,n,n,u
CC#CC(=O)N1CCC(C(=O)Nc2ccc(Oc3ccccc3)nc2)CC1,n,n,n,n
CCOC(=O)N1CCN(Cc2nc(Cc3cccc(F)c3)no2)CC1,n,n,n,n
CCOC(=O)c1ccc(NC(=S)N(CCCN2CCCC2)Cc2cccs2)cc1,u,n,n,2.82µM
CC(=O)Nc1ccc(SC[C@H](C)CN2CC[C@H](C(C)(C)C)CCC2=O)cc1,n,n,n,10µM
CSc1cccc(NS(=O)(=O)c2ccc(-c3coc(C)n3)cc2)c1,n,n,n,8.91µM
O=C(CN1CCN(S(=O)(=O)N2CCOCC2)CC1)Nc1cc(Cl)cc(Cl)c1,n,n,n,n
COc1cccc(C(=O)OC2CCN(C)CC2)c1,n,n,n,u
O=C(CSc1cccc2cccnc12)N1CCCC1,0.708µM,n,n,0.501µM
O=C(N[C@@H]1CCC(=O)N(CC[C@H](Sc2ccc(Br)cc2)c2ccccc2)CC1)OCc1ccccc1,n,n,n,u
SMILES,HEK293 tox,PTHR1 ag,GLP-1R agonist,GLP1R inv ag
COc1ccc2[nH]c3c4c(ccc3c2c1)C(=O)C=CC4=O,7.94µM,n,n,u
COc1ccc(C2(C(=O)NCc3ccccc3Cl)CCOCC2)cc1OC,n,n,n,n
COc1ccc(C(O)(CCC(C)C)C(CN2CCOCC2)c2ccc(Cl)cc2)cc1 (configuration not stated),u,n,n,u
Cc1ccccc1CNC(=O)c1cc2cccc3c2n1CC(C)S3 (configuration not stated),n,n,x,10µM
O=C(CN1C2CCCC1CC(NC(=O)C1CCCCC1)C2)Nc1ccccc1C(F)(F)F (configuration not stated),n,n,n,u
COc1ccc(C(=O)C2CCCN(Cc3cc(C)c(O)c(C)c3)C2)c(OC)c1 (configuration not stated),n,n,n,4.47µM
Cc1cc2cc(CCNC(=O)C(C)C)c(=O)[nH]c2cc1C,n,n,n,n
COC(=O)c1cnn(-c2nc(OC)cc(OC)n2)c1C,n,n,n,n
Cc1ccccc1Cn1nc(C)c(NC(=O)c2noc3c2CC(C(C)(C)C)CC3)c1C (configuration not stated),n,n,n,10µM
O=C(CCCOc1ccc(Cl)cc1Cl)N/N=C/c1ccccc1O,u,n,n,4.47µM
CCOC(=O)Nc1ccc2c(c1)N(C(=O)CN(CC)CC)c1ccccc1CC2,u,n,n,u
c1ccc(COc2cccc(CNn3cnnc3)c2)cc1,n,n,n,n
CC(C)(C)c1cc(C(=O)NNC(=O)Nc2ccccc2)n(Cc2ccccc2)n1,n,n,n,u
O=C(CNC(=O)c1ccc(F)cc1)Nc1ccccc1C(F)(F)F,n,n,n,n
COc1cccc(C(=O)Nn2c(-c3cccs3)nc3ccccc3c2=O)c1OC,n,n,n,n
CCOc1ccc(/C=C/C(O)=C2/C(=O)N(C)C3(C)CC2c2ccccc2O3)cc1OC (configuration not stated),n,n,n,3.2µM
Cc1ccccc1[C@@]1(C)ON(c2ccccc2C(F)(F)F)C1=O,n,n,n,11µM
O=c1oc2ccc3ccccc3c2cc1-c1nnc(Nc2cccc(C(F)(F)F)c2)s1,n,n,x,n
CCN(CC)CCN1C(=O)c2ccccc2NC1c1ccc(F)cc1 (configuration not stated),n,n,n,n
COc1cc(-c2nnc(SCC(=O)N(Cc3ccccc3)C(C)(C)C)o2)cc(OC)c1OC,n,n,n,u
c1ccc2nc(-c3nc4ccccc4[nH]3)ccc2c1,n,n,n,10µM
O=C(Nc1c[nH]c(=O)[nH]c1=O)c1cccc([N+](=O)[O-])c1,n,n,n,n
CCCCCC[n+]1c(-c2ccccc2)csc1Nc1ccccc1,n,n,n,2.24µM
COC(=O)c1ccccc1NC(=O)Cc1nc(-c2ccc(OC)cc2)no1,n,50.1µM,x,n
CCOC(=O)CCCCCC(=O)Nc1ccc2c(c1)C(=O)N([C@@H](C)CO)C[C@H](C)[C@H](CN(C)C(=O)c1ccccc1)OCCCC[C@H](C)O2,n,n,n,n
O=C(NC1CCCC1)c1cc(COc2ccc3ncccc3c2)on1,n,n,n,n
